ASM inhibitor = Inhibitors of Secretory Acid Sphingomyelinase (S-ASM): qHTS; 0.006% of 340,000 active; Potency, µM (doses to about 57.5 µM), hits mostly inhibitors; placental ASM, HMU-PC fluorogenic substrate, 60 min; Sphingomyelin phosphodiesterase (Homo sapiens), P17405
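Fluorogenic HMU-PC substrate (9 uM final) is turned over by placental ASM in 60 min at 37 C after a 10 min compound preincubation. Reaction ended by alkaline stop (pH 10), with fluorescence read at 386/447 nm.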
mIDH1 inhibitor = qHTS for Inhibitors of mutant isocitrate dehydrogenase 1 (IDH1): qHTS | Isocitrate dehydrogenase [NADP] cytoplasmic (Homo sapiens), O75874 | IDH1-R132H enzyme, NADPH consumption, diaphorase/resazurin fluorescence | Potency, µM (doses to about 76.6 µM), hits mostly inhibitors | 0.093% of 390,000 active | AID 602179, 2012; also: nearly all actives have a fitted effect of over 65% in size
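IDH1-R132H (0.5 ug/mL dispensed) in pH 7.5 Tris buffer was preincubated 30 min with compound, then given a substrate mix of 0.016 mM NADPH and 2 mM alpha-KG for 80 min at room temperature; remaining NADPH was read by diaphorase/resazurin fluorescence.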
hERG WT inh = qHTS for Inhibitors of KCHN2 3.1: Wildtype qHTS | Voltage-gated inwardly rectifying potassium channel KCNH2 (Homo sapiens), Q12809 | U2OS, BacMam KCNH2, thallium flux FluxOr; hits give low values | activity change, % at 1.84 µM | 0.37% of 340,000 active | AID 720551, 2013;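 active = maximum activity change below -70%; inconclusive = maximum activity change between -70% and -50%; inactive = maximum activity change above -50%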
Target sequence (Q12809 whole entry, looked up): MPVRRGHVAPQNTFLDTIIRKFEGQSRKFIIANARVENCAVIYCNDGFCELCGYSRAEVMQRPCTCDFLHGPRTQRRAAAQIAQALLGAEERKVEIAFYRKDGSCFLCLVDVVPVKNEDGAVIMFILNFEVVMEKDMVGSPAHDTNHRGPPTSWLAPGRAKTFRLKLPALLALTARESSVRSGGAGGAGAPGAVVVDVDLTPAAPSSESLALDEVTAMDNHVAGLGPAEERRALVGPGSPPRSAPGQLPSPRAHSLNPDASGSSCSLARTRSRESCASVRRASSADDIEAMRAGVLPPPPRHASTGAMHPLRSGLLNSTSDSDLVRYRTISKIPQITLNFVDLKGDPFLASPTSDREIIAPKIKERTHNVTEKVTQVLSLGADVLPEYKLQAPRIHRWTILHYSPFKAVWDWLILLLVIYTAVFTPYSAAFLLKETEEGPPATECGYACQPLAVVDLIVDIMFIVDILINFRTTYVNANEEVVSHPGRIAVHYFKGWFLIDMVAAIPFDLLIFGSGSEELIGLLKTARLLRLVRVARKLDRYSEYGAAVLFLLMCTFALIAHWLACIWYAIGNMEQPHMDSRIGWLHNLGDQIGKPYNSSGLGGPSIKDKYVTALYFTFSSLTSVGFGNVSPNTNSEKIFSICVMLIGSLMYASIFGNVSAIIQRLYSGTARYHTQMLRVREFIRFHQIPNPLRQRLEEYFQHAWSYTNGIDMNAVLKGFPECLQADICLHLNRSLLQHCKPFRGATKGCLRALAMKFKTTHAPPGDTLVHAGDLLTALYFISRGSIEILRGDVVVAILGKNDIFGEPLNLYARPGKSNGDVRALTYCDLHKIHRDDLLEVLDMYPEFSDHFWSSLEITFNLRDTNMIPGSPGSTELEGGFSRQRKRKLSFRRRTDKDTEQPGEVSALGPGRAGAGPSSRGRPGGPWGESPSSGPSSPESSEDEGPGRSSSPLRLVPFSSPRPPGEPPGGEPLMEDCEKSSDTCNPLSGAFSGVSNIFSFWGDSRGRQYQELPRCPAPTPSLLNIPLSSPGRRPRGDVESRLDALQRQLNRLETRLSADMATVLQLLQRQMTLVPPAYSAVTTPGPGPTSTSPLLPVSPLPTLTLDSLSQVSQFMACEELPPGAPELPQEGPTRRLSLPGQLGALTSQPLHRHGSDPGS
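U2OS cells were transduced with wild-type KCNH2 virus (2.03 x 10^8 / mL) for 4 h at room temperature, then cultured overnight at 37 C. Thallium flux was read with FluxOr dye. Rate constants were normalized to DMSO controls.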
KCNH2 3.1 inh = qHTS for Inhibitors of KCHN2 3.1: Mutant qHTS. Potassium voltage-gated channel subfamily H member 2, brain isoform KCNH2 3.1 (human). activity change, % (tested at about 1.8 µM). U2OS KCNH2 3.1, thallium flux FluxOr; hits give low values. 0.95% of 340,000 active;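 active = maximum activity change below -70%; inconclusive = maximum activity change from -70% to -50%; inactive = maximum activity change above -50%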;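 also: thallium influx rate constant from kinetic fluorescence after stimulation buffer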
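Kinetic fluorescence (2 min after stimulation buffer) measures Tl+ influx through KCNH2 3.1 expressed by viral transduction in U2OS cells; the rate constant is normalized against DMSO controls serving as positive and negative references.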
Apoferritin bind = qHTS Assay for Identification of Novel General Anesthetics | Potency, µM (titrated, usually from 77.5 µM), actives largely listed as inhibitors | AID 485281, 2010 | 0.074% of 350,000 active | Ferritin light chain (Equus caballus), P02791 | apoferritin/1-aminoanthracene competitive binding, fluorescence; also: nearly all actives have a fitted effect of over 20% in size
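In PBS, apoferritin at 10 uM is loaded with 1-AMA from a 50% saturated solution. After 10 min of compound exposure at ambient temperature, reduced 535 nm fluorescence indicates probe displacement.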
A number is an active result; . = inactive; ? = inconclusive; / = no result given; [ ] = dose if it differs, or a comment. An excerpt weighted towards active compounds, which were near 1.2% of everything screened. Unless noted, calls follow the shape of the dose curve; as a rule, active = well fitted inhibition curve with a large enough effect; inconclusive = small, poorly fitted or top-dose-only effect; inactive = no such curve, though single readings can be large or run the other way.

SMILES	ASM inhibitor	mIDH1 inhibitor	hERG WT inh	KCNH2 3.1 inh	Apoferritin bind
COc1ccccc1OCc1ccc(C(=O)Nc2cc(OC)c(OC)c(OC)c2)o1	.	.	-129.1	.	.
COC(=O)c1ccccc1N(Cc1ccccc1)S(C)(=O)=O	.	.	.	.	.
CC(=O)c1ccc(OC2C=CC(c3ccc(Cl)cc3)OC2CO)cc1 (centres undefined)	/	/	/	/	.[15.3 µM]
CCNC(=O)/C(=C/c1cccc([N+](=O)[O-])c1)NC(=O)c1ccc(C)cc1	.	.	/	.	.
COc1cc(NS(=O)(=O)c2ccc3c(c2)oc(=O)n3C)cc(OC)c1OC	.	.	.	.	.
NCC(=O)N[C@@H](CCCN=C(N)N)C(=O)NCC(=O)N[C@@H](CCC(=O)O)C(=O)N[C@@H](CO)C(=O)O	/	/	/	/	.
COCCn1c(=O)[nH]c2cc(C(=O)N3CCN(c4cc(C)ccc4C)CC3)ccc2c1=O	.	.	.	-80	.
CC(C)(C)c1ccc(OCc2ccc(C(=O)NN)o2)cc1	.	.	.	.	.
CC(C)(C)NC(=O)CCc1nnc(Cc2c[nH]c3ccccc23)o1	.	.	.	-109.7	.
COc1ccc(CC(=O)NCc2nn(-c3ccccc3)nc2C)cc1OC	.	.	.	-179.9	.
COC(=O)CSc1ncc(S(=O)(=O)c2ccccc2)c(=O)[nH]1	.	.	.	-131.0	.
COc1cccc(CNC(=O)Cn2nc(-c3ccc(C)cc3)ccc2=O)c1	/	.	/	/	?
CN(C)CCCO[C@H]1[C@@H]2OC(C)(C)O[C@@H]2O[C@@H]1[C@H](O)CO	/	/	/	/	.
NC(=O)NCc1ccc(Cl)cc1	.	.	.	-80.2	.
O=C(CN1C(=O)NC(Cc2c[nH]c3ccccc23)C1=O)Nc1ccccc1Br (centres undefined)	.	.	.	.	/
Cc1ccccc1C(=O)Nc1nnc(-c2ccc(C(C)(C)C)cc2)s1	.	.	.	.	.
CC12C=C(/C=C/c3ccccc3)C(C)(C1)C(c1ccccc1)CC2=O (centres undefined)	/	/	/	/	.[15.3 µM]
CCOC(=O)NC(=O)CSc1nnc(C)s1	.	.	.	-79	.
Cc1ccc(C(=O)N/C(=C\c2ccc(F)cc2)C(=O)NCc2ccncc2)cc1	.	.	.	-89.6	.
COc1cc(NS(=O)(=O)c2c(C)oc3c(F)c(F)c(F)c(F)c23)cc(OC)c1OC	.	.	-78	.	.
CCC(Cc1ccccc1)NC(=O)Cn1ncc2ccsc2c1=O (centres undefined)	.	.	.	-110.0	.
COc1ccc(CC(=O)NCc2ccc(-n3cccc3)cc2)cc1OC	.	.	.	.	.
CS(=O)(=O)N1CCN(C(=O)C2c3ccccc3Oc3ccccc32)CC1	.	.	.	-185	.
CC(/C=N/NC(=O)c1ccc(Cn2cc([N+](=O)[O-])cn2)o1)=C\c1ccccc1	.	.	.	-78.7	.
CCOC(=O)CCCCC1=CC2=CC(=O)C(C)(O)C(=O)C2=CO1 (centres undefined)	/	/	/	/	.[15.3 µM]
SMILES	ASM inhibitor	mIDH1 inhibitor	hERG WT inh	KCNH2 3.1 inh	Apoferritin bind
O=c1[nH]c2cc(Cl)c(O)cc2o1	/	/	/	/	.
Cc1ccc(C2c3[nH]c4ccccc4c3CCN2C(=O)CCC2CCCC2)cc1 (centres undefined)	/	.	/	/	.
FC(F)Oc1ccc(NC(=S)NCc2nc3ccccc3[nH]2)cc1	.	.	.	-85	.
COc1ccc(C(CC(=O)NCc2ccc(Cl)cc2)N2Cc3ccccc3C2=O)cc1OC (centres undefined)	/	.	/	/	.
COc1ccccc1C(=O)NCC(=O)N1CCN(C/C=C/c2ccccc2)CC1	.	.	.	.	/
Cc1c(NC(=O)c2cccc(F)c2)c(=O)n(-c2ccccc2)n1C	.	.	.	-109.1	.
COc1ccc(C(=O)C=Cc2ccc(OCc3ccccc3)c(OC)c2)cc1OC	/	.	.	-72	/
CC(=O)CCc1ccc(OCCCCN2CCC(Cc3ccccc3)CC2)cc1	.	.	.	-94	.
COc1ccc(CCNC(=O)COC(=O)C23CC4CC(CC(Br)(C4)C2)C3)cc1	.	.	-88	.	?
CCOc1ccccc1OCCN1CCC(Cc2ccccc2)CC1	.	.	.	?	.
Cc1ccc(C(=O)NC2CC3CCCC(C2)N3Cc2ccccc2)cc1 (centres undefined)	.	.	.	.	.
Cc1ccc(-c2cc(Cc3ccccn3)c(=O)[nH]n2)cc1	.	.	-151.7	-159.2	.
CCOc1cc(C(=O)NCCc2ccc(S(N)(=O)=O)cc2)cc(OCC)c1OCC	.	.	.	-89.8	.
COc1ccc(C2N(C(C)=O)CCN2S(=O)(=O)c2ccc(C)cc2)cc1 (centres undefined)	.	.	.	.	.
Cc1cccc(-n2c(C)cc(/C=C3/C(=N)N4C(c5ccccc5)=CSC4=NC3=O)c2C)c1	.	.	.	.	.
O=C(OCC(=O)c1cccs1)c1ccccc1	.	.	.	.	?
Cc1ccc(CNC(=O)c2cc(Sc3ccc(F)cc3F)nc3ccccc23)cc1	/	.	/	/	.
Cc1cc(C)cc(N2C(=O)CSC23C(=O)N(CC(=O)Nc2ccc(F)cc2F)c2ccccc23)c1 (centres undefined)	/	.	/	/	.
COc1cc(/C=C2/C(=N)N3C(c4ccccc4)=CSC3=NC2=O)ccc1OCC(=O)O	2.5µM	.	.	.	.
CC(CCc1ccc(O)cc1)NCCC(c1ccccc1)c1ccccc1 (centres undefined)	.	.	-119	-96	.
Cc1cc(C)cc(NC(=O)c2ncn(-c3ccccc3)n2)c1	/	.	/	/	.
CCCNC(=O)c1ccc(N2CCC3(CC2)CC(c2ccccc2)=NO3)c(NC(=O)c2cccc(OC)c2)c1	.	.	-92	-97	.
O=C(NC1CCCc2ccccc21)C1CCN(c2nnc(-n3cccc3)s2)CC1 (centres undefined)	.	.	.	-79.1	.
CC(=O)OCC(NC(=O)C(Cc1ccccc1)NC(=O)OC(C)(C)C)C1OC(n2cc(F)c(=O)[nH]c2=O)C(OC(C)=O)C1OC(C)=O (centres undefined)	/	/	/	/	.
COc1ccc(Nc2ncnc3c2cnn3-c2ccc(C)cc2)cc1Cl	/	.	/	/	.
O=C1c2ccccc2C(=O)N1CCc1nc(-c2ccccn2)no1	.	.	.	.	.
CCCCC(CC)C(=O)Nc1cc(C(=O)NCCC)ccc1N1CCC2(CC1)CC(c1ccccc1)=NO2 (centres undefined)	.	.	-109	-94	.

Source: PubChem (National Center for Advancing Translational Sciences (NCATS))
